# Screening results from PubChem.
# Rows were chosen to be rich in hits. Some 18% of all compounds tested hit in one or more screens of this group.
# TGFb SMAD3 inh: blocks TGF-b signaling | Potency, µM (top dose mostly 46.1 µM), for inactives: top-dose activity, negative = inhibition, actives largely listed as inhibitors | AID 588855 | 410,000 tested, 1.2% active | HepG2 CAGA-GFP TGF-b/SMAD3 reporter, GFP fluorescence, 18 h; TGF-beta stimulated, 500 pg/mL final; note: potency is the fitted concentration of half-maximal effect; % is set by controls: 0 for no effect and ±100 for the full control effect; nearly all actives have a fitted effect of over 65% in size
#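 Inhibition was scored as loss of TGF-beta-induced (500 pg/mL final, 18 hours, 37 degrees C) GFP in HEPG2 cells carrying a CAGA-GFP reporter, in DMEM with 1% FBS. Well GFP was summed per cell; Activity was normalised to unstimulated and stimulated DMSO wells, then concentration-response fitting.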
# TDP1 block: inhibitors of human tyrosyl-DNA phosphodiesterase TDP1 | Q9NUW8 | recombinant TDP1, AlphaScreen DNA substrate cleavage | Potency, µM (series often up to 130 µM), inactives show at the top dose activity change, negative = inhibition, actives largely listed as inhibitors | 350,000 tested, 0.28% active | AID 485290; note: potency is the fitted concentration of half-maximal effect; % is set by controls: 0 for no effect and ±100 for the full control effect; nearly all actives have a fitted effect of over 40% in size
# Target sequence (Q9NUW8 whole entry, looked up): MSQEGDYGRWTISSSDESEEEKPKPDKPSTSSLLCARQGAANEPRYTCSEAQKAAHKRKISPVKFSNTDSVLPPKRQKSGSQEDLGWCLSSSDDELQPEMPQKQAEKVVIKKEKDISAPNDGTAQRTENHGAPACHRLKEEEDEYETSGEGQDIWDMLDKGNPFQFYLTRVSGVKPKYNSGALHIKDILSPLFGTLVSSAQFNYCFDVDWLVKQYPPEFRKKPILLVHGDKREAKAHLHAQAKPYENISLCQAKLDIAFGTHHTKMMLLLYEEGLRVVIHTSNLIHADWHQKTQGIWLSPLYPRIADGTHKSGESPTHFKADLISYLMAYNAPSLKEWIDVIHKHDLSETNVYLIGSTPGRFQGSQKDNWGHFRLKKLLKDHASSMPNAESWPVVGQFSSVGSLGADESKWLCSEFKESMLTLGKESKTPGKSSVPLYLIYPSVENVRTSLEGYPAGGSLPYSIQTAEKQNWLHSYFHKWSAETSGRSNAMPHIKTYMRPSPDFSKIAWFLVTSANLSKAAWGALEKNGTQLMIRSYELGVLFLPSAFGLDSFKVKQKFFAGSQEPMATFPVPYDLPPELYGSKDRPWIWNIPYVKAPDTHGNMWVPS
#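 AlphaScreen read-out: signal falls as enzyme removes the 3' tyrosine-FITC from a 5'-biotinylated DNA oligo (15 nM, 5 min, RT). Enzyme was E. coli-made recombinant Tdp1 at 1 nM, exposed to compound for 15 min beforehand; beads 10 ug/ml, 10 min.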
# HepG2 tox: HepG2 cytotoxicity, counter-screen for TGF-b inhibitors | HepG2 CAGA-GFP viability, ATP luminescence, 18 h | 410,000 tested, 0.76% active | Potency, µM (series often up to 46.1 µM), for inactives: at the highest dose activity change, negative = cytotoxicity, actives largely listed as cytotoxic; note: potency is the fitted concentration of half-maximal effect
#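 CellTiter-Glo luminescence gave cytotoxicity after 18 hours at 37 degrees C. The cells were HepG2 CAGA-GFP in 1% FBS DMEM, stimulated with 500 pg/mL TGF-beta after compound addition. %Activity was normalised to no-cell wells (complete cell-killing) and DMSO (no toxicity), and curves were fitted and classified.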
# IL-1B inflam inh: blocks inflammasome-driven IL-1 beta release; THP-1 LPS/ATP IL-1B secretion, AlphaLISA, 16 h; hits give low values; 360,000 tested, 4.7% active; AID 743279; activity change, % at 57.5 µM; in the data active = activity change below about -50%; inconclusive = mostly about -30% to -49%; note: % is set by controls: 0 for no effect and ±100 for the full control effect
#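 Secreted IL-1B measured by AlphaLISA bead assay after 16 h compound exposure of THP-1 cells; compounds (final up to 57.5 uM) added 1 h before LPS (250 ng/mL) and ATP (1.25 mM) stimulation; lower signal means less secretion.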
# TDP1 cell CPT: DT40-hTDP1 cell growth loss with CPT. Potency, µM (top dose mostly 46.2 µM), inactives show at the top dose activity change, negative = growth inhibition, most hits filed as inhibitors. AID 686979. chicken DT40 Tdp1-/-;hTDP1 cells + 20 nM CPT, ATP luminescence, 48 h. 420,000 tested, 12% active; note: potency is the fitted concentration of half-maximal effect; % is set by controls: 0 for no effect and ±100 for the full control effect; nearly all actives have a fitted effect of over 55% in size
#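 Chicken DT40 Tdp1-/- cells complemented with human TDP1, 400 cells/well, exposed to compounds plus 20 nM camptothecin for at least 48 h at 37 C; viability read as ATP content by CellTiter-Glo luminescence.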
# TDP1 cell noCPT: qHTS for Inhibitors of human tyrosyl-DNA phosphodiesterase 1 (TDP1): qHTS in cells in absence of CPT. Potency, µM (titrated, usually from 46.2 µM), for inactives: at the highest dose activity change, negative = growth inhibition, usual class: inhibitors. AID 686978, 2013. 420,000 tested, 15% active. DT40 Tdp1-/- hTDP1 cells, no CPT, ATP luminescence, 48 h; note: potency is the fitted concentration of half-maximal effect; % is set by controls: 0 for no effect and ±100 for the full control effect; nearly all actives have a fitted effect of over 55% in size
#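 Cells were dispensed at 400 per well, compounds added by pin tool, plates incubated ≥48 hr at 37 °C, then CellTiter-Glo added for 30 min at room temperature before luminescence reading. Line: DT40 Tdp1-/- complemented with hTDP1; camptothecin omitted.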
# An asterisk follows results filed as active; u = inconclusive; x = no result shown. Unless noted, calls come from the whole dose curve; as a rule, active = well fitted curve in the direction sought with a large enough effect; inconclusive = small, poorly fitted or top-dose-only effect, or another doubt; inactive = no such curve, though single readings can be large; an effect the other way counts as inactive or inconclusive.
SMILES,TGFb SMAD3 inh,TDP1 block,HepG2 tox,IL-1B inflam inh,TDP1 cell CPT,TDP1 cell noCPT
COc1ccc2cc(CNc3ccc(C)cc3)c(=O)n(CC(=O)Nc3cccc(Cl)c3C)c2c1,1.1%,-2.8%,-2.9%,x,x,x
Cc1cc2c(NCCc3ccccc3)ncnc2s1,-9.1%,6.2%,-23.8%,-70.3*,1.64µM*,1.03µM*
CCN(CC)c1ccc(/C=C/c2c(C)cnc3ccccc23)cc1,u,x,-63.5%,x,u,11.2µM*
NC(Cc1ccc(F)cc1)c1csc(NC(=O)NC(c2ccccc2)c2ccccc2)n1 (centres undefined),u,x,-108.5%,-53.2*,14.6µM*,13µM*
O=C(CSc1ncccc1-c1nc2ccccc2[nH]1)N1CCN(c2ccccc2F)CC1,-17.9%,-5.3%,-20.8%,-22.8,16.4µM*,u
COc1cc(NS(=O)(=O)c2cc(Br)cc3c2N(C(C)=O)C(C)C3)cc(OC)c1 (centres undefined),0.0%,0.0%,-9.3%,x,13µM*,18.4µM*
Cc1ccc(OCc2cc(C(=O)N(C)CCc3nc4ccccc4[nH]3)no2)cc1C,u,x,-44.5%,8.6,14.6µM*,20.6µM*
CCCCN1C(=O)C(CC(=O)NCc2cccc3ccccc23)CC(C(=O)N2CCOCC2)=C1C (centres undefined),-5.3%,x,0.5%,15.5,10.0%,7.3%
COc1ccc(/C=c2\s/c(=C\C(=O)C(C)(C)C)[nH]c2=O)cc1O,u,-0.6%,-34.1%,u,14.6µM*,u
CCCOc1nc2c(c(=O)n(C)c(=O)n2C)n1Cc1cccc2ccccc12,-5.5%,2.1%,6.4%,-15.8,11.6µM*,6.51µM*
Cc1[nH]ccc(=O)c1OCc1ccccc1,-3.8%,0.0%,-21.3%,13.9,0.6%,-7.4%
COc1ccc(-n2c(CN3CCN(Cc4ccccc4)CC3)nc3ccc([N+](=O)[O-])cc3c2=O)c(OC)c1,-3.2%,6.9%,-0.7%,62.0,u,-6.5%
COc1ccc(Cc2c(-c3ccccc3)nc3ccc(Cl)cn23)c(C)c1,u,x,-13.3%,41.5,u,u
N#CCC(=O)Nc1ccc(C(=O)OCC(=O)c2ccc3c(c2)OCCO3)cc1,4.7%,11.4%,1.2%,16.9,u,18.4µM*
O=C1NC[C@H](c2ccccc2)OC(=O)[C@@H](Cc2ccc(F)cc2)CC/C=C/C[C@@H]1CC(=O)N(CCO)Cc1ccccc1,u,0.7%,x,-21.7,u,23.1µM*
CCSc1nc2ccccc2n1C(=O)/C=C/c1ccc(OC)c(OC)c1,u,-2.7%,-51.7%,-102.5*,4.11µM*,3.26µM*
COc1ccc(CN2C(=O)C(CC(=O)NC(c3ccccc3)c3ccccc3)CC(C(=O)N(C(C)C)C(C)C)=C2C)cc1 (centres undefined),u,x,-35.3%,u,u,u
OC1(c2ccccc2)CNCCc2ccccc21 (centres undefined),-3.8%,x,-4.3%,-15.4,-7.9%,-11.9%
CCCCCCN[C@H]1CCC2C3CC=C4C[C@@H](O)CC[C@]4(C)C3CC[C@@]21C (some centres undefined),1.7%,0.4%,-9.5%,-2.0,16.4µM*,u
CCc1ccc(S(=O)(=O)c2nnn(-c3ccc(F)cc3)c2N)cc1,u,4.5%,-11.5%,x,23.1µM*,16.4µM*
O=C(Oc1ccccc1/C=C\C(=O)c1cc2ccccc2o1)c1cccc(F)c1,5.1%,0.0%,-16.7%,-68.0*,5.17µM*,20.6µM*
Cc1cccc(N2CCN(C(=O)c3c(C)oc4nc(C)nc(N5CCCC5)c34)CC2C)c1 (centres undefined),u,-4.2%,-17.5%,x,u,u
Oc1cccc(O)c1O,x,u,x,x,5.96µM*,u
Cc1cccc(C)c1NS(=O)(=O)c1ccc2c(c1)[C@H]1C=CC[C@H]1[C@@H](c1ccc(Cl)cc1)N2,u,x,-4.1%,x,16.4µM*,13µM*
